In PubChem BioAssay (NCI):
This is part of a sample that, as a whole, favours compounds with a hit. Of some 83,000 tested, about 20% had one in any assay.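 Testing used 96-well plates and a 48-hour single-concentration exposure. Example: -40 means 40% of the starting cells died.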 Active and inactive are the calls of the source. Rule for the calls: active = growth percent below 10; inactive = the rest.

Assays:
Assay in all cases: NCI-60 one-dose screen, 48 h (100 = growth as untreated, 0 = no growth, -100 = all killed)
Conditions in all cases: 10 µM unless noted
NCI-H23 lung = system: NCI-H23 lung
NCI-H226 lung = system: NCI-H226 lung
NCI-H322M lung = system: NCI-H322M lung
HOP-62 NSCLC = system: HOP-62 NSCLC
NCI-H460 lung = system: NCI-H460 lung
HOP-92 NSCLC = system: HOP-92 NSCLC
NCI-H522 lung = system: NCI-H522 lung
A549/ATCC NSCLC = system: A549/ATCC NSCLC
786-0 renal = system: 786-0 renal
COLO 205 colon = system: COLO 205 colon
DU-145 prostate = system: DU-145 prostate
MALME-3M melanoma = system: MALME-3M melanoma
MDA-MB-231 breast = system: MDA-MB-231 breast
RXF 393 renal = system: RXF 393 renal
SF-268 CNS = system: SF-268 CNS
SF-295 CNS = system: SF-295 CNS
SF-539 CNS = system: SF-539 CNS
UACC-257 melanoma = system: UACC-257 melanoma
K-562 leukemia = system: K-562 leukemia

Measured: growth

CCCCNC(=O)c1cc(NCc2cc(O)ccc2O)ccc1O
active: NCI-H522 lung -55.7%
inactive: NCI-H23 lung 93.4% | NCI-H226 lung 106% | NCI-H322M lung 91.3% | HOP-62 NSCLC 84.4% | NCI-H460 lung 106% | HOP-92 NSCLC 67.7% | A549/ATCC NSCLC 77.1% | 786-0 renal 80.4% | COLO 205 colon 108% | DU-145 prostate 99.7% | MALME-3M melanoma 108% | MDA-MB-231 breast 84% | RXF 393 renal 83.7% | SF-268 CNS 84.1% | SF-295 CNS 101% | SF-539 CNS 62.2% | UACC-257 melanoma 68.9%

COc1cc2oc(-c3cccc(C(=O)Nc4ccc(C#N)cc4)c3)cc(=O)c2c(O)c1OC
active: HOP-62 NSCLC -31.8%
inactive: NCI-H23 lung 38.2% | NCI-H226 lung 21.2% | NCI-H322M lung 72.7% | NCI-H460 lung 18.9% | HOP-92 NSCLC 79.2% | NCI-H522 lung 61.2% | A549/ATCC NSCLC 37.4% | 786-0 renal 70.4% | COLO 205 colon 39.9% | DU-145 prostate 34.2% | K-562 leukemia 66.4% | MALME-3M melanoma 47.7% | RXF 393 renal 102% | SF-268 CNS 50% | SF-295 CNS 36.8% | SF-539 CNS 82.4% | UACC-257 melanoma 88.9%

C[C@@H]1CC[C@@H]2[C@@H]1[C@H](OC(=O)/C=C/c1ccccc1)[C@]1(CCCOCCOCCOCCOC(=O)CCCC[C@@H]3SC[C@@H]4NC(=O)N[C@@H]43)C[C@@H](OC(=O)CO)[C@@]2(C)O1
inactive: NCI-H23 lung 102% | NCI-H226 lung 105% | NCI-H322M lung 92.6% | HOP-62 NSCLC 99.3% | NCI-H460 lung 106% | HOP-92 NSCLC 108% | NCI-H522 lung 85% | A549/ATCC NSCLC 97.7% | 786-0 renal 97.6% | COLO 205 colon 112% | DU-145 prostate 103% | MALME-3M melanoma 99.6% | MDA-MB-231 breast 106% | RXF 393 renal 108% | SF-268 CNS 102% | SF-295 CNS 107% | SF-539 CNS 103% | UACC-257 melanoma 109%

COc1c(C)cnc(CSc2nc(-c3ccc(C)cc3)cn2-c2ccc(Cl)cc2)c1C
inactive: NCI-H23 lung 97% | NCI-H226 lung 102% | NCI-H322M lung 80.9% | HOP-62 NSCLC 89.5% | NCI-H460 lung 101% | HOP-92 NSCLC 103% | NCI-H522 lung 55.9% | A549/ATCC NSCLC 88.6% | 786-0 renal 95.3% | COLO 205 colon 96% | DU-145 prostate 107% | MALME-3M melanoma 93.4% | MDA-MB-231 breast 88.5% | RXF 393 renal 108% | SF-268 CNS 99.6% | SF-295 CNS 110% | SF-539 CNS 105% | UACC-257 melanoma 91.5%

O=C(Nc1ccccc1)c1sc(-c2cccc(C(F)(F)F)c2)cc1O
active: HOP-92 NSCLC -7.04%
inactive: NCI-H23 lung 54.1% | NCI-H226 lung 80.1% | NCI-H322M lung 77.1% | HOP-62 NSCLC 79.5% | NCI-H460 lung 49.4% | NCI-H522 lung 39.6% | A549/ATCC NSCLC 64.2% | 786-0 renal 89.6% | COLO 205 colon 107% | DU-145 prostate 82.4% | MALME-3M melanoma 81.4% | MDA-MB-231 breast 91.9% | RXF 393 renal 102% | SF-268 CNS 82.8% | SF-295 CNS 82.9% | SF-539 CNS 42.2% | UACC-257 melanoma 46.9%

COc1cc(C(=O)Nc2cc(O)c(CC=C(C)C)c(O)c2)cc2c1O[C@]1(C)CC[C@@H](O)C(C)(C)[C@H]1C2
inactive: NCI-H23 lung 38.7% | NCI-H226 lung 47.6% | NCI-H322M lung 66.4% | NCI-H460 lung 15.6% | NCI-H522 lung 10% | A549/ATCC NSCLC 18.5% | DU-145 prostate 42% | MALME-3M melanoma 58.6% | MDA-MB-231 breast 24.1% | SF-268 CNS 39.5% | UACC-257 melanoma 27.2%
active: HOP-62 NSCLC 6.01% | HOP-92 NSCLC -5.08% | 786-0 renal -11.7% | COLO 205 colon -11.8% | RXF 393 renal -18.5% | SF-295 CNS -52.1% | SF-539 CNS -50.8%

CO/C(=C1/NC(=O)C(Cc2ccc(O)c(Br)c2)N(C)C(=O)C(C)NC(=O)CCC/C=C(\C)CCC(C)OC1=O)c1ccccc1 (centres undefined)
active: NCI-H226 lung -33.9% | NCI-H322M lung -34.3% | HOP-62 NSCLC -19.7% | NCI-H460 lung -22.1% | HOP-92 NSCLC -53.9% | NCI-H522 lung -61.1% | A549/ATCC NSCLC -49.5% | 786-0 renal -35.6% | COLO 205 colon 7.23% | DU-145 prostate -17.3% | K-562 leukemia 6.13% | MDA-MB-231 breast -31.3% | RXF 393 renal -79.5% | SF-268 CNS -43.6% | SF-295 CNS -65.3% | SF-539 CNS -52.3% | UACC-257 melanoma -54%
inactive: NCI-H23 lung 25.1%

Cc1nc(Nc2ccc(NC(=S)Nc3ccccc3)cc2)nc2nc(SCc3ccccc3)[nH]c(=O)c12
inactive: NCI-H23 lung 101% | NCI-H226 lung 82.6% | NCI-H322M lung 173% | HOP-62 NSCLC 95.2% | NCI-H460 lung 107% | HOP-92 NSCLC 82.4% | NCI-H522 lung 40.5% | A549/ATCC NSCLC 57.9% | 786-0 renal 99.1% | COLO 205 colon 126% | DU-145 prostate 104% | K-562 leukemia 72.1% | MDA-MB-231 breast 76.9% | SF-268 CNS 98.4% | SF-295 CNS 169% | SF-539 CNS 63.3% | UACC-257 melanoma 74.8%
active: RXF 393 renal -24%
